Assay outcomes from PubChem BioAssay.
An excerpt weighted towards active compounds, which were near 2.2% of everything screened.
aSyn 5UTR inh = MLPCN primary screen, SNCA 5' untranslated region; alpha-synuclein 5'UTR reporter, inhibitor activity; inhibition, % (tested at 7.5 µM); actives 0.82% (n = 300,000); in the data active = inhibition above about 60%;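 note: H4 neuroglioblastoma cells stably carrying SNCA 5'UTR luciferase fusion; 0% = DMSO wells and 100% = positive control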
IEC-6 cytotox = cytotoxicity in IEC-6 intestinal epithelial cells, primary screen, cytotoxicity control for KLF5 inhibitor project, cell-based, luminescence; IEC-6 cytotoxicity, luminescence viability; inhibition, % at 5 µM; actives 0.78% (n = 290,000); in the data active = inhibition above about 22%;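 note: 0% = plate median of test compound wells and 100% = cytotoxic reference compound wells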
APP transl inh = inhibitors of APP translation via 5'UTR reporter, primary screen, APP 5'UTR luciferase, SH-SY5Y cells. SH-SY5Y APP 5'UTR-luciferase reporter, luminescence. inhibition, % at 2 µM. actives 0.82% (n = 190,000). AID 1285, 2008;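 active = inhibition above a set limit, derived from the sample mean plus 3 SD, cut at about 45% in these data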
KLF5 inhibitor = KLF5 expression inhibitors, primary screen, DLD-1 cells, luminescence | inhibition, % at 5 µM | AID 1700, 2009 | DLD-1 KLF5 promoter-luciferase reporter | actives 0.23% (n = 290,000);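 active = inhibition above a per-plate limit of that plate's mean compound inhibition plus 3 SD, cut at about 60% in these data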;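 note: 0% = DMSO wells and 100% = LY294002 at 200 µM; higher means less KLF5 promoter-driven luciferase light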
Ba/F3 V617F tox = reduced viability of JAK2V617F-dependent Ba/F3 cells, primary screen, JAK2V617F inhibitor project, cell-based, Ba/F3 EpoR-JAK2V617F, luminescence | ATP luminescence | inhibition, % at 5.6 µM | actives 1.1% (n = 220,000) | AID 1446, 2008;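 active = inhibition above the campaign mean plus 3 SD over all tested compounds, cut at about 24% in these data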;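 note: cytokine-independent growth of Ba/F3 cells driven by EpoR plus mutant JAK2; 0% = DMSO-treated cells and 100% = JAK inhibitor I control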
BaF3 parental = parental Ba/F3 cell viability inhibition, counter-screen for JAK2V617F inhibitor project, murine pro-B, CellTiter-Glo luminescence | CellTiter-Glo ATP luminescence | inhibition, % at 5.6 µM | actives 1.1% (n = 220,000);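 active = inhibition above a per-campaign cutoff, the mean inhibition of all tested compounds plus 3 SD, cut at about 27% in these data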;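 note: 0% = DMSO wells and 100% = JAK Inhibitor I control wells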
* hit, by the source's call.

Screening O=C1c2ccccc2C(=O)c2c1oc(C(F)(F)F)c2C(=O)c1ccccc1 returned aSyn 5UTR inh 100.9*, IEC-6 cytotox -2.7, APP transl inh -9.7, KLF5 inhibitor -43.8, Ba/F3 V617F tox -1.2 and BaF3 parental 1.5.
Cc1ccccc1C(=O)O/N=C/c1c(N2CCOCC2)n(C)c2ccccc12 was read as aSyn 5UTR inh 86.5*, IEC-6 cytotox -3.9, APP transl inh 30.2, KLF5 inhibitor -39.1, Ba/F3 V617F tox 1.2 and BaF3 parental -2.8.
For O=C(O)c1ccccc1C(=O)c1ccc(-c2ccccc2)cc1 the results were aSyn 5UTR inh -5.5, IEC-6 cytotox -2.6 and KLF5 inhibitor -77.2.
For COc1ccc(C#Cc2ccc3c(=O)c4ccccc4n(C)c3c2)cc1 the results were aSyn 5UTR inh -53.1, IEC-6 cytotox 0.5 and KLF5 inhibitor -13.5.
COCCOC(=O)c1[nH]c2c(c1C)C(=O)CC(c1ccco1)C2 (stereo not drawn) was read as aSyn 5UTR inh 43.9, IEC-6 cytotox 16.7, APP transl inh 95.5*, KLF5 inhibitor 15.8, Ba/F3 V617F tox 76.1* and BaF3 parental 76.8*.
For O=C(Cn1cnc2c(oc3nc4c(cc32)CCCC4)c1=O)Nc1cccc(Cl)c1 the results were aSyn 5UTR inh 66.3*, IEC-6 cytotox 2.1 and KLF5 inhibitor 6.4.
Screening N=c1c2c(n(Cc3ccc(F)cc3)c3c1CCC3)CCCC2 returned aSyn 5UTR inh 11.1, IEC-6 cytotox -1.1, APP transl inh 7.7, KLF5 inhibitor 13.0, Ba/F3 V617F tox 54.8* and BaF3 parental 56.6*.
For COc1ccc(-n2cc(-c3ccccc3)[n+]3c2CCCCC3)cc1 the results were aSyn 5UTR inh -13.0, IEC-6 cytotox 15.7, APP transl inh 4.7, KLF5 inhibitor -9.6, Ba/F3 V617F tox 72.3* and BaF3 parental 58.7*.
For CCOc1ccc(NC(=S)Nc2ccccc2C2CC2)cc1 the results were aSyn 5UTR inh -6.1, IEC-6 cytotox -1.3, APP transl inh -5.8, KLF5 inhibitor -35.0, Ba/F3 V617F tox 0.5 and BaF3 parental 80.6*.
Cc1cc(O)ccc1N1C(=O)c2cccc3cc([N+](=O)[O-])cc(c23)C1=O was read as aSyn 5UTR inh -4.2, IEC-6 cytotox 1.5, APP transl inh -6.0, KLF5 inhibitor -19.8, Ba/F3 V617F tox 3.1 and BaF3 parental 6.5.
Cc1ccc(-c2cc(N)nc(-c3ccccc3)c2)cc1 was read as aSyn 5UTR inh -86.9, IEC-6 cytotox -1.4 and KLF5 inhibitor -62.1.
For COc1ccc(OC)c(-n2c(SCC(=O)Nc3cc(C)on3)nnc2-c2c[nH]c3ccccc23)c1 the results were aSyn 5UTR inh 5.0, IEC-6 cytotox 16.7, KLF5 inhibitor -30.7, Ba/F3 V617F tox -1.8 and BaF3 parental 4.0.
CCN1CCN(c2ccc(S(=O)(=O)N3CCCCC3)cc2NC(=O)c2cccc(C(F)(F)F)c2)CC1 was read as aSyn 5UTR inh 17.2.
Cn1cc(C(=O)c2ccc(Cl)cc2Cl)cc1C(=O)N/N=C(\N)COc1ccc(Cl)cc1Cl was read as aSyn 5UTR inh 64.9*, IEC-6 cytotox 6.1, APP transl inh 6.6, KLF5 inhibitor 6.3, Ba/F3 V617F tox 0.4 and BaF3 parental 8.8.
Screening CC(C)N(C)S(=O)(=O)c1ccc(Cl)c(C(=O)O)c1 returned aSyn 5UTR inh 3.2, IEC-6 cytotox -0.9, APP transl inh -37.8, KLF5 inhibitor -17.2, Ba/F3 V617F tox -0.8 and BaF3 parental 3.3.
For COC(=O)c1ccccc1NC(=O)CSc1nncn1-c1ccccn1 the results were aSyn 5UTR inh 0.1, IEC-6 cytotox 5.3 and KLF5 inhibitor -10.5.
`CCc1cc2c(SCC#N)ncnc2s1` gave aSyn 5UTR inh -9.6, IEC-6 cytotox 4.5, APP transl inh 5.5, KLF5 inhibitor -24.0, Ba/F3 V617F tox -3.3 and BaF3 parental 0.0.
Cc1ccc(-n2c(C)cc(/C=c3/sc4nc5ccccc5n4c3=O)c2C)cc1 was read as aSyn 5UTR inh 66.7*, IEC-6 cytotox 4.5, APP transl inh 27.3, KLF5 inhibitor -16.4, Ba/F3 V617F tox -1.5 and BaF3 parental 3.8.
`O=C(CCCN1C(=O)/C(=C\c2ccccc2)SC1=S)Nc1ccc(C(=O)O)cc1` gave aSyn 5UTR inh 22.1, IEC-6 cytotox 9.3 and KLF5 inhibitor 14.2.
Screening CC(C)=CCC/C(C)=C/CCC(C)NCCN1CCNCC1 (stereo not drawn) returned aSyn 5UTR inh -21.9, IEC-6 cytotox 33.8*, APP transl inh -6.0, KLF5 inhibitor -19.0, Ba/F3 V617F tox 4.4 and BaF3 parental 15.9.
For CCOC(=O)C(Sc1cc(-c2ccccc2)nc2ncnn12)C(C)=O (stereo not drawn) the results were aSyn 5UTR inh -18.7, IEC-6 cytotox 3.6, KLF5 inhibitor 8.9, Ba/F3 V617F tox 0.6 and BaF3 parental 2.0.
For COc1ccc(-c2cnnc(N/N=C/c3ccc(-c4ccc([N+](=O)[O-])cc4)o3)n2)cc1 the results were IEC-6 cytotox 0.1, APP transl inh 90.3*, KLF5 inhibitor -28.5, Ba/F3 V617F tox -0.6 and BaF3 parental 4.6.
Screening CC(C)CC1CCCCC1OC(=O)C[N+]1(C)CCCCC1 (stereo not drawn) returned aSyn 5UTR inh 20.5, IEC-6 cytotox 0.5, APP transl inh -24.9, KLF5 inhibitor -0.9, Ba/F3 V617F tox 56.7* and BaF3 parental 62.6*.
CN(C)CCCNC(=O)c1ccc(-c2nc(-c3ccc(Cl)cc3)cs2)cc1 was read as aSyn 5UTR inh 117.6*, IEC-6 cytotox 6.8, APP transl inh -30.6, KLF5 inhibitor -123.2, Ba/F3 V617F tox 100.8* and BaF3 parental 46.4*.
Cc1cccc(NC(=O)COC(=O)c2cccc3c2C(=O)c2ccccc2C3=O)c1C was read as aSyn 5UTR inh 29.6, IEC-6 cytotox 1.2, APP transl inh 4.9, KLF5 inhibitor -10.3, Ba/F3 V617F tox -3.3 and BaF3 parental 1.9.
Screening COc1ccc(-c2nn(-c3ccccc3)cc2C(=O)NC(=S)NNC(=O)c2ccncc2)cc1 returned aSyn 5UTR inh 72.5*, IEC-6 cytotox 24.7*, APP transl inh 49.9*, KLF5 inhibitor 19.9, Ba/F3 V617F tox 5.1 and BaF3 parental 3.6.
For O=C(CCCN1C(=O)/C(=C/c2ccccc2Cl)SC1=S)NNC(=O)c1ccccc1Cl the results were aSyn 5UTR inh 100.3*, IEC-6 cytotox -1.1, APP transl inh 41.1, KLF5 inhibitor 27.1, Ba/F3 V617F tox -4.0 and BaF3 parental -0.4.
Screening CCN(C(=O)COC(=O)c1cc([N+](=O)[O-])ccc1N1CCOCC1)C1CCCCC1 returned aSyn 5UTR inh 15.4.
CN1CCN(C(c2ccc(Cl)cc2)c2cc(Cl)c3cccnc3c2O)CC1 (stereo not drawn) was read as aSyn 5UTR inh 77.1*, IEC-6 cytotox 5.8 and KLF5 inhibitor 51.5.
CCn1c(/C=C/N(C(C)=O)c2ccccc2)[n+](CC)c2ccc(Cl)cc21 was read as aSyn 5UTR inh -13.9, IEC-6 cytotox 1.6, APP transl inh -10.6, KLF5 inhibitor -13.5, Ba/F3 V617F tox -3.8 and BaF3 parental 9.6.
